Results on 35 compounds are retold here after PubChem BioAssay.

Calls of active or inactive are those of the source.

The first experiment in a line: plasmodial surface anion channel blockers, osmotic lysis – cell-based, P. falciparum Indochina, OD700, 18 h, primary screen (AID 1157). To be noted: P. falciparum Indochina infected erythrocytes, osmotic lysis OD700, 18 h; higher = more signal, called active from +8 up or from −8 down.
Take `C=C(COC)C(=O)CC[C@@H](OC(C)=O)c1ccc(OCCO)cc1`: the z-score was 0.0871 (inactive).
Still for that read-out and setting: with `O=C(NCCO)C1=C[C@H](Oc2ccccc2I)[C@@H](O)[C@H](NCc2ccc(F)cc2)C1` the figure was 1.11 (inactive).
As for `O=C1O[C@@H](c2ccccc2)[C@@H](c2ccccc2)N2[C@@H](c3ccc(OCCO)cc3)[C@]3(C(=O)Nc4ccc(C#CCCO)cc43)[C@@H](C(=O)Nc3nc4ccccc4s3)[C@H]12`, the z-score is -1.15 (inactive).
Same read-out and setting: the same measure for `NCCCC[C@@H]1NC(=O)[C@H]2C[C@@H](C(=O)O)[C@@H](c3cccc(OCCO)c3)N2C1=O`: 0.253 (inactive); for `COCCOC(=O)N1C(=O)[C@@]2(c3cc(C#CCCO)ccc31)[C@H](C(=O)N1CCc3cc(OC)c(OC)cc3C1)[C@H]1C(=O)O[C@H](c3ccccc3)[C@H](c3ccccc3)N1[C@@H]2c1ccccc1OCCO`: 1.05 (inactive); for `COC(=O)[C@@]1(Cc2ccccc2)[C@@H]2[C@@H](CC(=O)[C@H]2CC(=O)C(=O)N(C)C)CN1C(=O)c1ccccc1`: 0.738 (inactive).
On to `O=C1O[C@H](c2ccccc2)[C@H](c2ccccc2)N2[C@H]1[C@@H](C(=O)N1CCN(c3ncccn3)CC1)[C@]1(C(=O)Nc3ccccc31)[C@H]2c1ccc(O)cc1`, for which the z-score is 1.01 (inactive).
Regarding `CCOC(=O)C1=CC[C@@H](c2ccccc2Cl)N(S(=O)(=O)c2ccc(C)cc2)[C@H]1c1cccc(OC)c1`, the z-score is 0.362 (inactive).

A short description of a further experiment: S6 kinase pathway phospho-S6 level changes – cell-based, A549, cytoblot, luminescence, serum-stimulated, primary screen (AID 1158).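 Note: serum-stimulated A549 lung adenocarcinoma cells; signal is phosphorylated S6 detected by cytoblot immunostaining with HRP secondary.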 To be noted: 5 h, higher = more signal.
In turn, `Cc1ccccc1C(O)C1C=CC2C(=O)N(c3ccccc3)C(=O)C2N1Nc1ccccc1F` (stereo not drawn) registered a z-score of -1.16.
The same measure, in the same setting: with `COC(=O)[C@@]1(CCS(=O)(=O)c2ccccc2)N=C(c2ccc(OCCCO)cc2)O[C@H]1c1ccccc1N=[N+]=[N-]` the figure was 0.819.
`C=C(CCCC)C(=O)CC[C@H](OC(=O)c1cccnc1)c1ccc(CO)o1`: the z-score is -0.253.
The same measure, in the same setting: with `COCCOC(=O)N1C(=O)[C@@]2(c3cc(C#CC4(O)CCCCCC4)ccc31)[C@H](c1ccc(OCCO)cc1)N1[C@H](c3ccccc3)[C@H](c3ccccc3)OC(=O)[C@H]1[C@@H]2C(N)=O` the figure was -0.485; with `CN(C)C(=O)[C@]1(Cc2ccccc2)N=C(c2ccc(OCCCO)cc2)O[C@@H]1c1ccccc1`, -0.0744; with `COc1ccc(C#Cc2ccc3c(c2)[C@]2(C(=O)N3)[C@H](C(=O)Nc3nc4ccccc4s3)[C@H]3C(=O)O[C@H](c4ccccc4)[C@H](c4ccccc4)N3[C@@H]2c2ccc(OCCO)cc2)cc1`, 0.13.
On the same count and under the same terms, with `CCOC(=O)C[C@H]1[C@H](OC(=O)c2ccc(C(=O)c3ccccc3)cc2)[C@@H](NC(=O)c2ccc3ccccc3c2)c2cc(OCCCO)ccc2N1C(=O)c1ccc2ccccc2n1` the figure was 0.154.
The same measure, in the same setting: with `CN(C)CCCCNC(=O)[C@H]1C[C@H]2C(=O)N[C@@H](Cc3ccccc3)C(=O)N2[C@H]1c1cccc(OCCO)c1` the figure was 0.331.
`C=C(CC1([C@@H](NP(=O)(c2ccccc2)c2ccccc2)[C@H]2C[C@@H]2CCN(C(=O)OCC)S(=O)(=O)c2ccc(C)cc2)CC1)c1ccccc1` yielded a z-score of 0.603.
Compound `C=C(CCCC)/C(=C/C[C@H](OC(C)=O)c1cccc(OCCO)c1)c1cc(C(=O)OC)ccc1OC` displayed a z-score of -0.377.
`C=CCNC(=O)[C@H]1[C@@H]2C(=O)O[C@@H](c3ccccc3)[C@@H](c3ccccc3)N2[C@@H](c2ccccc2OCCO)[C@]12C(=O)N(C(=O)OCCOC)c1ccccc12` registered a z-score of 0.015.
The same measure, in the same setting: with `O=C1OCCC/C=C\[C@H]2OC34C=CCN(Cc5ccccc5)C(=O)[C@H]3N(CCCCCO)C(=O)[C@@H]4C12` (stereo partly drawn) the figure was -0.412; with `CC(C)(C)OC(=O)CC[C@]1(C(=O)N2CCOCC2)N=C(c2ccc(OCCCO)cc2)O[C@H]1c1ccccc1CN=[N+]=[N-]`, 0.705; with `CCCC=C(CCC)[C@@H](NC(=O)c1ccco1)c1ccc(C(=O)OC)cc1`, -0.277.
The compound `COC(=O)c1c(CC[C@@H](CO)NC(=O)N[C@@H](Cc2ccccc2)Cn2cc(-c3cncn3C)nn2)oc(C(C)=O)c1C(=O)OC` gave a z-score of 1.22.
In turn, `COC(=O)[C@@]1(Cc2ccc(OC)cc2)[C@H]2c3cc(C(=O)N(C)C)n(Cc4ccsc4Br)c3C[C@H]2CN1C(=O)c1ccccc1` had a z-score of -0.87.
The same measure, in the same setting: the same measure for `C=CCC(OC(C)=O)[C@@H]1[C@@H](N(Cc2ccc(-c3ccccc3)cc2)C(=O)c2ccc(-c3ccccc3)cc2)c2cc(OCCCO)ccc2N1C(=O)c1ccc2ccccc2n1` (stereo partly drawn): 0.364; for `O=C1c2ccccc2[C@](Cc2ccccc2I)(C(=O)O)[C@H](c2ccc(CO)cc2)N1Cc1ccccc1`: 1.25; for `COCC(=C=CC[C@@H](O)c1cccc(OCCO)c1)C[C@@H](O)COCc1ccccc1`: 1.31.
In turn, `C[N+](C)(C)CCCCCCNC(=O)[C@@H]1C[C@@H]2C(=O)N[C@@H](Cc3ccccc3)C(=O)N2[C@@H]1c1ccc(O)cc1` had a z-score of -0.491.
Still for that read-out and setting: with `COCCOC(=O)N1C(=O)[C@@]2(c3ccccc31)[C@H](c1ccc(OCCO)cc1)N1[C@H](c3ccccc3)[C@H](c3ccccc3)OC(=O)[C@H]1[C@@H]2C(=O)N1CCN(c2ncccn2)CC1` the figure was 0.0018.
On the same count and under the same terms, with `COCCOC(=O)N1C(=O)[C@@]2(c3cc(C#CCCO)ccc31)[C@H](c1ccccc1OCCO)N1[C@H](c3ccccc3)[C@H](c3ccccc3)OC(=O)[C@H]1[C@@H]2C(=O)N1CCc2cc(OC)c(OC)cc2C1` the figure was 0.199; with `C=CCC(OC(C)=O)[C@@H]1[C@@H](N(Cc2cc3ccccc3o2)C(=O)Cc2ccc(OC)cc2)c2cc(OCCCO)ccc2N1C(=O)Cc1ccc(OC)cc1` (stereo partly drawn), -0.0725; with `CC(C)C[C@H]1NC(=O)[C@@]23C(=O)N[C@@H](Cc4ccccc4)C2[C@H](C)[C@@]2(C)O[C@H]2C3/C=C/C/C=C\CNC(=O)[C@@H]2CCCN2C1=O` (stereo partly drawn), 0.0247.
With `COCCOC(=O)N1C(=O)[C@@]2(c3cc(C#CCC(C(=O)OC)C(=O)OC)ccc31)[C@H](c1ccc(OCCO)cc1)N1[C@H](c3ccccc3)[C@H](c3ccccc3)OC(=O)[C@H]1[C@@H]2C(=O)N1CCCCCCC1`, the z-score was -0.0522.
As to `COCC(=C=CC[C@@H](O)c1ccc(OCCO)cc1)C[C@@H](O)COCc1ccccc1`, the z-score was determined as 2.43.
With `COC(=O)[C@@H]1N=C(c2ccc(OCCCO)cc2)O[C@@H]1c1ccccc1CN=[N+]=[N-]`, the z-score was -0.239.
In turn, `C=C(COC)C(=O)CC[C@@H](OC(C)=O)c1ccc(OCCO)cc1` gave a z-score of 0.239.
Still for that read-out and setting: with `O=C(NCCO)C1=C[C@H](Oc2ccccc2I)[C@@H](O)[C@H](NCc2ccc(F)cc2)C1` the figure was 0.436.
`O=C1O[C@@H](c2ccccc2)[C@@H](c2ccccc2)N2[C@@H](c3ccc(OCCO)cc3)[C@]3(C(=O)Nc4ccc(C#CCCO)cc43)[C@@H](C(=O)Nc3nc4ccccc4s3)[C@H]12` registered a z-score of 0.922.
On the same count and under the same terms, the same measure for `NCCCC[C@@H]1NC(=O)[C@H]2C[C@@H](C(=O)O)[C@@H](c3cccc(OCCO)c3)N2C1=O`: -0.993.
Consider `COCCOC(=O)N1C(=O)[C@@]2(c3cc(C#CCCO)ccc31)[C@H](C(=O)N1CCc3cc(OC)c(OC)cc3C1)[C@H]1C(=O)O[C@H](c3ccccc3)[C@H](c3ccccc3)N1[C@@H]2c1ccccc1OCCO`, for which the z-score worked out at 0.0854.
Same read-out and setting: with `COC(=O)[C@@]1(Cc2ccccc2)[C@@H]2[C@@H](CC(=O)[C@H]2CC(=O)C(=O)N(C)C)CN1C(=O)c1ccccc1` the figure was -0.268.
Still for that read-out and setting: the same measure for `O=C1O[C@H](c2ccccc2)[C@H](c2ccccc2)N2[C@H]1[C@@H](C(=O)N1CCN(c3ncccn3)CC1)[C@]1(C(=O)Nc3ccccc31)[C@H]2c1ccc(O)cc1`: 0.0782.
On the same count and under the same terms, with `CCOC(=O)C1=CC[C@@H](c2ccccc2Cl)N(S(=O)(=O)c2ccc(C)cc2)[C@H]1c1cccc(OC)c1` the figure was -0.401.
